Source: PubChem
Shown are actives, neighbours in structure and some others; about 2% of the full set was active somewhere.
PKA-R1A activ: activators of PKA-R1A holoenzyme, primary screen, biochemical, fluorescence polarization, Cy5-IP20, bovine R1A, mouse PKAc. cAMP-dependent protein kinase type I-alpha regulatory subunit (Bos taurus) + …. PKA-R1A dissociation; scaled: DMSO 0%, 113 µM cGMP 100%. activation, % at 11.4 µM. actives 0.083% (n = 340,000);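 active = percent activation above the mean of all tested compounds plus 3 SD, cut at about 19% in these data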;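 also: higher means more PKAc released from R1A so a rise in polarization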
PKA-R2B act: activators of PKA-R2B holoenzyme, primary screen, biochemical, fluorescence polarization, Cy5-IP20, human. PKA-R2B holoenzyme dissociation; R2B truncated from residue 108, S112A mutant; 0% DMSO only, 100% 113 µM cGMP. actives 0.079% (n = 340,000). activation, % at 11.4 µM;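 active = activation above a cutoff set at the mean over all compounds plus 3 SD, cut at about 18% in these data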;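 also: higher means more holoenzyme dissociation and a rise in polarization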
Target sequence (P31323 whole entry, looked up, other chains not shown, the tested form may be a part): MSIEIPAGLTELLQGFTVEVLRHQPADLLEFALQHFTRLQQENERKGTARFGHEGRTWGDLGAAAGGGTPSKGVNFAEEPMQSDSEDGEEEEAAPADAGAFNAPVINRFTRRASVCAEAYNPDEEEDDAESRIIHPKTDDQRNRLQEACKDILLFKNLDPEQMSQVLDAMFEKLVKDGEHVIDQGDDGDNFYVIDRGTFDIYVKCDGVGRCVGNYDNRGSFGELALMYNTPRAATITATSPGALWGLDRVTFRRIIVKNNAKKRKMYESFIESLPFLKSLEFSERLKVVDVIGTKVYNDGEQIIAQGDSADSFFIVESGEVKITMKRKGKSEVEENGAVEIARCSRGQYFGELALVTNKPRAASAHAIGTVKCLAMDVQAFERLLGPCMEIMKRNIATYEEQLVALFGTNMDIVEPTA
MsrA inhibitor: bovine MsrA enzyme inhibitors, primary screen, biochemical, absorbance, HTS | actives 0.75% (n = 360,000) | inhibition, % at 15.5 µM | purified bovine MsrA, absorbance read-out
Mot1-301 SUMO: yeast Mot1-301 growth rescue at high temperature, primary screen, SUMOylation pathway inhibitor project, S. cerevisiae, ATP luminescence, 38.5C | S. cerevisiae Mot1-301 growth rescue; percent above DMSO median, 100 means doubled | growth rescue, % at 18.8 µM | actives 1% (n = 320,000) | AID 2716, 2010;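 active = every valid replicate shows activation above 250% relative to neutral control wells; inactive = the rest, any valid replicate at or below 250%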
MsrA act: bovine MsrA enzyme activators, primary screen, biochemical, absorbance, HTS | Methionine sulfoxide reductase A (Bos taurus) | purified bovine MsrA, absorbance read-out | activation, % at 10.6 µM | actives 0.3% (n = 360,000) | AID 602163, 2012; in the data active = activation above about 7.5%
MsrA inh confirm: bovine MsrA inhibitors, retest, confirmation, biochemical, absorbance, HTS; shares compounds with MsrA inhibitor; actives 41% (n = 2,300); inhibition, % at 15.5 µM; purified bovine MsrA, absorbance read-out;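 also: coupled to thioredoxin reductase with NADPH and selenocystamine and DMSO as substrate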
Of the large screens only hits and unclear results are named; the others gave an inactive call (follow-up assays come after a bar, where shown). Rule as the data show it, unless noted: active = inhibition above about 4.5%; inactive = the rest.

CC1(C)CC(=O)C(C=Nc2ccc(O)cc2)=C(O)C1	MsrA inhibitor 5.4 | MsrA inh confirm inactive
O=C(N=Nc1c(O)[nH]c2c(Cl)cc(Cl)cc12)c1ccccc1O	none (no result: PKA-R1A activ, PKA-R2B act, Mot1-301 SUMO, MsrA act)
COc1cc(F)ccc1Oc1cccc2c1S(=O)(=O)N([C@H](C)c1ccccc1)C[C@@H](COCc1ccccc1)O2	none (no result: PKA-R1A activ, PKA-R2B act, Mot1-301 SUMO, MsrA act)
O=C(NCC1CCN(C(=O)C(=O)c2cccs2)CC1)c1ccc2ccccc2c1	none (no result: PKA-R1A activ, PKA-R2B act, Mot1-301 SUMO, MsrA act)
COc1ccc(/C=C2\Oc3cc(OCC(=O)N4CC(O)C[C@H]4C(=O)O)ccc3C2=O)c(OC)c1OC (stereo not given in full)	MsrA inhibitor 4.9 | MsrA inh confirm inactive
O=C(N/N=C/c1ccc(O)cc1O)c1ccncc1	MsrA inhibitor 4.9 | MsrA inh confirm inactive
COc1cc(C=NNC(=O)c2ccc(NS(=O)(=O)c3cccs3)cc2)cc(Br)c1O	MsrA inhibitor 5.6 | MsrA inh confirm 6.0
Cc1occc1-c1nnc(-c2cc([N+](=O)[O-])cc([N+](=O)[O-])c2)o1	MsrA inhibitor 7.7 (no result: PKA-R1A activ, PKA-R2B act) | MsrA inh confirm inactive
O=[N+]([O-])c1ccc2[nH]c(O)c(N=NC3CS(=O)(=O)CC3O)c2c1 (stereo not given)	MsrA inhibitor 5.2 | MsrA inh confirm 5.0
C#CC(c1ccccc1)(c1ccccc1)n1ccnc1	none (no result: Mot1-301 SUMO)
Cc1cc[n+](-c2[nH]c(=O)sc2/C=N/N=C(\[O-])c2ccncc2)cc1	MsrA inhibitor 13 | MsrA inh confirm inactive
CC(C)(C)OC(=O)N/N=C\C=C\c1ccc2c(c1)OCO2	MsrA inhibitor 5.1 | MsrA inh confirm inactive
COc1cc2c(cc1OC)[C@](C)(c1ccccc1)C[C@@H]2NCC=C(C)C	none (no result: PKA-R1A activ, PKA-R2B act, Mot1-301 SUMO, MsrA act)
O=C(O)CN1C(=O)/C(=C\c2ccc(OC(=O)c3ccco3)cc2)SC1=S	none
COc1cccc(N=CC2=C(O)CC(C)(C)CC2=O)c1	MsrA inhibitor 6.2 | MsrA inh confirm inactive
CC1(C)S/C(=N/N=C/c2cccs2)NC1=O	MsrA inhibitor 4.7 | MsrA inh confirm inactive
O=C(c1cccnc1)N1CCN(S(=O)(=O)c2cccc(Cl)c2)CC1	none
CC(=O)Nc1ccc(NC(=O)c2sc(-c3ccccc3)nc2C)cc1	none
O=C(c1ccc(F)cc1)N1CCN(C2CCC(c3ccccc3)CC2)CC1 (stereo not given)	none
Cc1ccc(S(=O)(=O)NCC2CCC(C(=O)NC3CCCCC3)CC2)cc1 (stereo not given)	none
Cc1ccc(C(=O)N2CCOCC2)cc1[N+](=O)[O-]	none
CCc1nc2ccc(C(=O)N3CCNC(=O)C3)cn2c1N(C)CCC(C)C	none (no result: PKA-R1A activ, PKA-R2B act, Mot1-301 SUMO)
Clc1ccc(-c2cn3cccnc3n2)cc1	none
O=C(COc1ccc([N+](=O)[O-])cc1)NCc1cccnc1	none
COc1cc(/C=N/NC(=O)c2cccs2)ccc1O	none
Oc1ccc(/C=N/NC(=S)N/N=C/c2ccc(O)cc2)cc1	MsrA inhibitor 6.4 | MsrA inh confirm 7.2
Cc1ccc[n+](-c2[nH]c(=O)sc2/C=N/N=C(\[O-])c2cccnc2)c1	none
COc1cccc2c1C(=O)c1c(O)c3c(c(O)c1C2=O)C[C@@](O)(C(=O)CO)C[C@@H]3OC1CC(N)C(O)C(C)O1 (stereo not given in full)	none (no result: Mot1-301 SUMO)
O=C(Nc1ccccc1)Nc1ccc(F)cc1F	none
CC(=O)Nc1ccc(/C=N/NC(=O)c2cccc(S(=O)(=O)N3CCOCC3)c2)cc1	MsrA inhibitor 6.2 | MsrA inh confirm inactive
C[C@@H]1CN([C@@H](C)CO)C(=O)CCCn2cc(nn2)CO[C@H]1CN(C)C(=O)Nc1cccc(Oc2ccccn2)c1	none (no result: PKA-R1A activ, PKA-R2B act, Mot1-301 SUMO, MsrA act)
COc1ccccc1/C=C\C=N\NC(=O)CCn1nnc2ccccc21	MsrA inhibitor 5.0 | MsrA inh confirm inactive
CC1(C)Cc2c(sc(/N=C/N3CCCC3)c2C#N)C(C)(C)N1	MsrA inhibitor 5.1 | MsrA inh confirm inactive
COC(=O)C1=C(C)N(Cc2cccc(C(F)(F)F)c2)C(=NCc2cc(OC)c(OC)c(OC)c2)NC1c1cccc(Cl)c1 (stereo not given)	none (no result: PKA-R1A activ, PKA-R2B act, Mot1-301 SUMO, MsrA act)
O=S1(=O)N[C@H](Cc2ccccc2)COc2cccc(N3CCCCC3)c21	none (no result: PKA-R1A activ, PKA-R2B act, Mot1-301 SUMO, MsrA act)
CCCCNC(=S)N(C)/N=C/c1ccc(OCC(=O)Nc2ccc(OC)cc2)c(OC)c1	MsrA inhibitor 6.5 | MsrA inh confirm inactive
Cc1ccccc1-c1ccc2c(c1)[C@@H]1C[C@H](N(C)C(=O)c3ccco3)[C@H]([C@H](C)O)CN1CC2	none (no result: PKA-R1A activ, PKA-R2B act, Mot1-301 SUMO, MsrA act)
c1ccc2c(c1)nc(-c1ccncc1)n1nnnc21	MsrA inhibitor 13 | MsrA inh confirm 12
NC1=NC(=O)/C(=C\C=C\c2ccccc2)S1	none
COc1cccc(C2C(C(=O)c3ccco3)=C(O)C(=O)N2CCCN2CCOCC2)c1OC (stereo not given)	MsrA inhibitor 4.7 (no result: Mot1-301 SUMO) | MsrA inh confirm inactive
Cc1cc(C)c[n+](-c2[nH]c(=O)sc2/C=N/N=C(\N)[S-])c1	MsrA inhibitor 5.4 | MsrA inh confirm 5.5
COc1cc(/C=N/NC(=O)c2ccc(-n3cccc3)cc2)ccc1O	MsrA inhibitor 5.9 | MsrA inh confirm 4.8
COC(=O)[C@]12C[C@H](CC(=O)NCC3CCCCC3)C(=O)N(CCc3ccc(OC)c(OC)c3)C1=C[C@H](C(C)(C)C)O[C@@H]2C	none (no result: PKA-R1A activ, PKA-R2B act, Mot1-301 SUMO, MsrA act)
CC(=O)c1cc(C(=O)NC2CCCc3c2cnn3-c2cc(C)cc(C)c2)[nH]n1 (stereo not given)	none
COc1cc(Br)cc(/C=N/NC(=O)Cc2ccccc2)c1O	none
COc1cccc(/C=C2/SC(=O)N(C)C2=O)c1OCc1ccc(C(=O)O)cc1	none
CN(C)c1ccc(C(=O)N/N=C/c2ccccn2)cc1	MsrA inhibitor 7.4 | MsrA inh confirm inactive
Cc1ccc[n+](-c2[nH]c(=O)sc2/C=N/NC(=O)c2ccccc2[O-])c1	MsrA inhibitor 4.9 | MsrA inh confirm inactive
O=C(N/N=C/c1ccc2c(c1)OCO2)c1ccc2c(c1)OCCO2	MsrA inhibitor 4.9 | MsrA inh confirm inactive
C[C@@H]1CCCCO[C@@H](CN(C)C(=O)Nc2ccc3c(c2)OCO3)[C@@H](C)CN([C@H](C)CO)C(=O)c2cc(NC(=O)Nc3ccc(C(F)(F)F)cc3)ccc2O1	none (no result: PKA-R1A activ, PKA-R2B act, Mot1-301 SUMO, MsrA act)
CCOC(=O)C1=C(C(=O)OCC)C2N(Cc3ccc(C#N)cc3)c3ccccc3[C@@]23C[C@@H](C(=O)OC)N(S(=O)(=O)c2ccccc2C)C3=N1 (stereo not given in full)	none (no result: PKA-R1A activ, PKA-R2B act, Mot1-301 SUMO, MsrA act)
COc1ccc(-c2nnn(CC(=O)N3CCN(c4ccccc4OC)CC3)n2)cc1OC	none
Cc1nonc1C(=O)N/N=C/c1ccc(O)cc1O	MsrA inhibitor 5.1 | MsrA inh confirm inactive
Cc1cccc(C)c1NC(=O)C1(C)CN(S(C)(=O)=O)CC(=O)N1CCCN1CCOCC1 (stereo not given)	none (no result: PKA-R1A activ, PKA-R2B act, Mot1-301 SUMO, MsrA act)
Cc1ccc(C)n1-n1c(C)nc2scc(-c3ccccc3)c2c1=O	MsrA inhibitor 27 | MsrA inh confirm 26
C[C@H]1c2cccc(O)c2C(O)=C2C(=O)C3(O)C(O)=C(C(N)=O)C(=O)[C@@H](N(C)C)[C@@H]3[C@@H](O)[C@@H]21 (stereo not given in full)	MsrA inhibitor 4.9 | MsrA inh confirm inactive
